Screening results as filed in PubChem BioAssay.
Dicer processing: inhibitors of human Dicer processing of pre-microRNA; Q9UPY3; cat-ELCCA pre-miR-21 Dicer processing, chemiluminescence; hits give high values; z-score at 25 µM; 6% of 47,000 active; in the data active = z-score above about 3, passing the limit was not always enough;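 also: higher signal means more uncleaved substrate so more Dicer inhibition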
Of the large screens only hits and unclear results are named; the others gave an inactive call. The sample as a whole holds a higher share of hits than the screen did.

CC12CCC(C1)C(C)(C)C2NC(=O)c1cccc([N+](=O)[O-])c1 (stereo unspecified)	none
Clc1ccccc1OCc1nc(-c2cccnc2)no1	none
Cc1ccc(NC2=CC(=O)CC(C)(C)C2)cc1C	Dicer processing 3.47
O=C(CCSc1nc(-c2ccco2)cc(C(F)(F)F)n1)Nc1ccccc1	none
O=C1OC(C(F)(F)F)N=C1c1ccccc1 (stereo unspecified)	none
CCOC(=O)C1C(c2c(F)cccc2Cl)C(C(=O)OCC)C(O)(C(F)(F)F)NC1(O)C(F)(F)F (stereo unspecified)	none
NS(=O)(=O)c1ccc(CCNc2ncnc3nc[nH]c23)cc1	none
COC(=O)C1c2ccccc2Oc2ccccc21	none
COc1ccc(CCNC(=S)NN)cc1OC	none
O=C1OC(c2ccccc2)=N/C1=C/c1ccc([N+](=O)[O-])s1	none
O=C1CCCCC1Sc1nc2ccccc2s1 (stereo unspecified)	none
S=C(NCCc1ccccn1)c1ccccc1	none
COc1ccc(C2NC(=O)c3ccccc3N2)cc1O (stereo unspecified)	none
CC(C)(C)C(=O)Cn1nnc(N2CCCC2)n1	none
Cc1cc(C)c(Nc2nnns2)c(C)c1	none
Cc1[nH]n(-c2nc3ccccc3[nH]2)c(=O)c1C1OC(=O)c2ccccc21 (stereo unspecified)	Dicer processing 3.79
COc1cc(C)nc(N(C#N)C(C)C)n1	none
COc1ccccc1C1CCN(c2ccc(C3OCCCO3)cc2[N+](=O)[O-])CC1	none
COc1ccc(C(=O)/C=C/Sc2cc(Cl)ccc2Cl)cc1	none
NC1=NC(c2cccs2)n2c(nc3ccccc32)N1 (stereo unspecified)	none
CC(C)NC(=O)CSc1nnc(-c2ccc3ncccc3c2)n1C	Dicer processing 3.1
CC1=N/C(=C\c2ccc3ccccc3c2)C(=O)O1	none
NNC(=O)Cn1nnc(-c2ccccc2C(F)(F)F)n1	none
N#C/C(=C\Nc1ccc(OC(F)(F)F)cc1)c1nc2ccccc2[nH]1	none
CS(=O)(=NC(=S)NC(=O)Oc1ccccc1)c1ccc(Cl)cc1 (stereo unspecified)	none
COCCCn1c(SCC(=O)NN)nnc1-c1ccc(C(C)(C)C)cc1	none
COc1cccc2ccc(=O)n(C)c12	none
COc1ccc(-c2noc(-c3cc(OC)cc(OC)c3)n2)cc1	none
CCCCCn1c(Sc2nc3ccccc3c(C)c2C#N)n[nH]c1=O	none
COC(=O)n1c(=O)oc2cc(Cl)ccc21	none
CN=C(Nc1ccc(C)cc1C)SC	none
Fc1ccc(-c2csc3ncnc(N4CCN(c5ccccn5)CC4)c23)cc1	none
FC(F)(F)c1ccc(NCn2nnc3ccccc32)cc1	none
Cc1cc(S(=O)(=O)Cc2cccc(F)c2)c(Cl)cc1Cl	none
O=C(O)c1ccc2nc(CCc3ccccc3)[nH]c2c1	none
COCCCn1c(-c2ccc(Cl)cc2)cc(-c2cccs2)c1-c1ccccc1	Dicer processing 3.3
Cc1ccc2c(c1)-c1cc(C)nn1C(c1cccc(O)c1O)N2 (stereo unspecified)	Dicer processing 32.5
c1ccc2c(c1)nc1n2CN(Cc2ccc3c(c2)OCO3)CN1	Dicer processing 3.5
S=C(N/N=C/c1c[nH]c2ccccc12)NC1CC1	none
CCn1c(NCc2cc(Br)ccc2O)nc2ccccc21	none
Cc1c(C)c(C)c(S(=O)(=O)NCCCN2CCCCC2C)c(C)c1C (stereo unspecified)	none
CCOc1ccc2nc(NC(=O)c3ccc([N+](=O)[O-])o3)sc2c1	none
C=C(C)c1cccc(C(C)(C)NC(=O)NCCc2ccc(S(N)(=O)=O)cc2)c1	Dicer processing 3.9
O=C(O)c1cnn2c1NC(c1ccccc1)CC2C(F)(F)F (stereo unspecified)	Dicer processing 3.1
Cc1nc(-c2ccc(S(=O)(=O)NCCN(C)C)s2)cs1	none
O=C(Nc1cccc2nsnc12)c1cccs1	none
Cc1ccc(O)c(C2=NN3C(C2)c2cc(Br)ccc2OC3c2ccncc2)c1 (stereo unspecified)	none
Cc1ccc(NC(=O)C2Sc3nnc(C)n3NC2c2ccc(F)cc2)c(C)c1 (stereo unspecified)	none
Clc1ccc(SCc2ccsc2-c2ncns2)cc1	none
Cn1c(SCc2nc(-c3ccccc3)no2)nnc1-c1ccco1	none
CCCc1n(CC(O)COc2cccc(OC)c2)c2ccccc2[n+]1C (stereo unspecified)	none
Cc1cccc(C)c1C(=O)NC(=O)Nc1c(F)cc(F)cc1F	Dicer processing 55.7
CCn1c(NCc2ccc(N(C)C)cc2)nc2ccccc21	none
O=C(Cn1c(=O)sc2ccccc21)Nc1nccs1	none
CCOC(=O)N1CCN(c2ncc3c(n2)CC(/C=C/c2ccccc2)CC3=O)CC1 (stereo unspecified)	none
CCN(CC)C(=S)NC(=S)c1ccc(C)cc1	Dicer processing 16
O=C(c1cc(O)c(O)c([N+](=O)[O-])c1)c1ccccc1F	none
Cc1nn(CO)c(C)c1Sc1ccc(Br)cc1	none
O=C1CCCC2=C1C(c1ccc(Cl)cc1)c1c([nH]n(-c3ccccc3)c1=O)N2 (stereo unspecified)	none
Cn1cnc([N+](=O)[O-])c1Sc1cccs1	none
CC1(C(=O)O)NC(c2ccc(O)cc2O)C2C(=O)N(c3ccc(Br)cc3)C(=O)C21 (stereo unspecified)	Dicer processing 5
CC(C)(C)NC1C=C(c2ccccc2)Sc2nc(-c3ccccc3)cn21 (stereo unspecified)	none
COc1ccc(S(=O)(=O)N2CCN(C)CC2)cc1C	Dicer processing 4
CC(=O)C1C(=O)c2cccc([N+](=O)[O-])c2C1=O (stereo unspecified)	none
C=CCn1c(=S)sc2c(=O)n(/N=C/c3ccc(Cl)cc3Cl)c(C)nc21	none
O=C(Nc1nnc(-c2ccc(F)cc2)s1)c1ccc(F)cc1	none
CC1CC(NC(=S)NC(=O)c2ccc(Cl)cc2Cl)CC(C)(C)C1 (stereo unspecified)	none
CCCCc1c(C)c(C#N)c2nc3ccccc3n2c1-n1ccnc1C	Dicer processing 8.3
CC1CC(C)CN(c2ccc(S(N)(=O)=O)cc2[N+](=O)[O-])C1 (stereo unspecified)	none
COc1cc(C2Nc3ccccc3NC3=C2C(=O)CC(c2ccc4c(c2)OCO4)C3)ccc1OC(C)=O (stereo unspecified)	none
CCCCC(=O)N(c1ccc2oc(=O)sc2c1)S(=O)(=O)c1cc(OC)ccc1OC	Dicer processing 5.22
COc1cc(C2Nc3ccccc3NC3=C2C(=O)CC(c2ccc(OC)c(OC)c2)C3)ccc1O (stereo unspecified)	none
C=CCN1C(=O)C2(/C(=C(/O)c3ccc(OC)cc3)C(=O)C(=O)N2CCOC)c2ccccc21 (stereo unspecified)	none
COc1ccc(-c2cc(-c3cc(OC)ccc3O)[nH]n2)cc1	Dicer processing 8.1
Cc1ccc(C(=O)CSc2nc3ccccc3c(=O)[nH]2)cc1C	none
Cc1cc(NC(=O)c2ccc3c(c2)OCCO3)no1	Dicer processing 4.2
COC(=O)C1=C(C)NC2=C(C(=O)CC(C)(C)C2)C1c1ccc(Br)cc1 (stereo unspecified)	none
CCCCc1nc2sc3c(NCCO)ncnc3c2c2c1COC(C)(C)C2	none
CCOC(=O)Oc1ccc2c(=O)c(-c3ccc(OC)c(OC)c3)c(C(F)(F)F)oc2c1	none
O=S(=O)(N/N=C/c1ccccc1Cl)c1ccc(-c2ccccn2)s1	none
COC(=O)CSc1cc(C(F)(F)F)c(C(=O)Nc2ccc(Cl)cc2)cn1	none
Cc1c(S(=O)(=O)Nc2ccc(C#N)cc2)sc2ccc(Cl)cc12	none
FC(F)(F)c1cc(-c2ccc(Cl)cc2)nc2cc(-c3ccc(Cl)cc3)nn12	none
O=C1SC(Nc2ccccc2F)C(=O)N1c1ccccc1 (stereo unspecified)	Dicer processing 3.4
O=C(O)c1ccc2nc3c(nc2c1)-c1cccc2cccc-3c12	none
Cc1cc(SCC(=O)O)nc(N)n1	none
